Literature values, collected in PubChem BioAssay AID977611.
Hit rate of the full screen: of about 3,900 compounds, about 3,900 (100%) were called active. Cut-off not given; nearly all actives show Kd up to about 4200 µM. The set was probably picked from earlier hits. The list shows a part of the results. Starred links: 1 amine or outer side, 2 acyl side, 3 side chain; linkers in the order of their positions; H or OH if unused. *1 amine or outer side, *2 acyl side, *3 side chain or, on linkers, in order; H or OH if unused. Where a SMILES comes first, the peptide text is derived from it. Non-standard residues stand in square brackets, D forms with d. Square brackets hold non-standard residues; d marks the D form. Residues, ends and D or L forms follow the SMILES beside them. Peptide text beside a SMILES is read from it. [ ]: non-standard residue; d: D form. ξ: configuration not given here. X1 = O=C([C@H](Cc1ccc(O[P+](O)(O)O)cc1)N[*:1])[*:2]; Thr(P(OH)3+) = C[C@@H](O[P+](O)(O)O)[C@H](N)C(=O)O; Orn(CH(NH2)2) = NC(N)NCCC[C@H](N)C(=O)O; ξE = NC(CCC(=O)O)C(=O)O

Test: PubChem AID 977611
Details: PDB protein-ligand complexes, literature Kd

O=C1C=C(O)C=CC1S(=O)(=O)n1cc2ccc(O)cc2c1 (stereo unspecified)
Kd (PDB entry 4mpe): 0.426 µM (active)

C/C(O)=[N+](/O)CCC[C@@H]1NC(=O)CNC(=O)CNC(=O)CNC(=O)C(CCCN(O)C(C)O)NC(=O)[C@H](CCCN(O)C(C)O)NC1=O.[Fe] (stereo partly specified)
Kd (protein: Iron-compound ABC transporter, iron compound-binding protein, PDB entry 4hmq): 0.0058 µM (active)

H-LLPTLPKLPSL-OH
Kd (protein: Ankyrin Repeat Domains of Human ANKRA2, PDB entry 3v2x): 4.5 µM (active)

H-APTLPKLPSLS-OH
Kd (protein: Ankyrin Repeat Domains of Human ANKRA2, PDB entry 3v2o): 4.9 µM (active)

C[C@@H](O)[C@H](N)C(=O)N[C@@H](CCCNC(N)N)C(=O)N[C@@H](CO)C(=O)N[C@@H](CCCCN)C(=O)N[C@@H](Cc1ccccc1)C(=O)N[C@@H](Cc1ccccc1)C(=O)N[C@@H](CC(N)=O)C(=O)O (H-T[Orn(CH(NH2)2)]SKFFN-OH)
Kd (protein: C-terminal domain of the Saccharomyces cerevisiae MUTL alpha (MLH1/PMS1) heterodimer, PDB entry 4fmo): 2.94 µM (active)

CC(=O)N[C@H](C(=O)N[C@@H](CCCNC(N)N)C(=O)N[C@@H](CO)C(=O)N[C@@H](CCCCN)C(=O)N[C@@H](Cc1ccc(O)cc1)C(=O)N[C@@H](Cc1ccccc1)C(=O)N[C@@H](CCCCN)C(=O)O)C(C)C (Ac-V[Orn(CH(NH2)2)]SKYFK-OH)
Kd (protein: C-terminal domain of the Saccharomyces cerevisiae MUTL alpha (MLH1/PMS1) heterodimer, PDB entry 4fmn): 0.75 µM (active)

CC(=O)N[C@@H](Cc1cnc[nH]1)C(=O)N[C@@H](CO)C(=O)N[C@@H](CCCCN)C(=O)N[C@@H](Cc1ccc(O)cc1)C(=O)N1CCC[C@H]1C(=O)N[C@@H](CC(C)C)C(=O)N1CCC[C@H]1C(=O)N1CCC[C@H]1C(=O)N[C@@H](CC(C)C)C(=O)N1CCC[C@H]1C(=O)N[C@@H](CO)C(=O)N[C@@H](CC(C)C)C(N)=O (Ac-HSKYPLPPLPSL-NH2)
Kd (protein: Tyrosine-protein kinase HCK, PDB entry 2oi3): 0.23 µM (active)

H-DADTLLHFATESTPD-OH
Kd (protein: Beta-catenin-interacting protein 1, PDB entry 1t08): 3.1 µM (active)

H-HPVGDADYFEY-OH
Kd (protein: LA class I histocompatibility antigen, B-35 alpha chain HLA-B 35:01, PDB entry 4pr5): 2.2 µM (active)
Kd (protein: MHC class I antigen HLA-B 35:08, PDB entry 4prd): 25.4 µM (active)
Kd (protein: MHC class I antigen-Beta-2-microglobulin, PDB entry 4prh): 25.4 µM (active)

CC(C)C[C@H](NC(=O)[C@H](C)NC(=O)[C@H](CCC(=O)O)NC(=O)[C@H](CC(=O)O)NC(=O)[C@H](Cc1ccc(O)cc1)NC(=O)[C@H](CO)NC(=O)[C@@H]1CCCN1C(=O)[C@H](CC(C)C)NC(=O)CNC(=O)[C@@H](N)[C@@H](C)O)C(=O)N[C@@H](Cc1cnc[nH]1)C(=O)O (H-TGLPSYDEALH-OH)
Kd (protein: E3 ubiquitin-protein ligase NEDD4, PDB entry 2ez5): 3 µM (active)

H-HPVGEADYFEY-OH
Kd (protein: MHC class I antigen-Beta-2-microglobulin, PDB entry 4pri): 93.2 µM (active)

H-EPPLNPHGSARAEVHA-OH
Kd (protein: WD repeat-containing protein 5, WDR5, PDB entry 4esg): 2.76 µM (active)

CC(C)C[C@H](NC(=O)[C@H](CC(=O)O)NC(=O)[C@H](Cc1ccc(O)cc1)NC(=O)[C@H](CC(C)C)NC(=O)[C@H](CCC(=O)O)NC(=O)[C@H](Cc1cnc[nH]1)NC(=O)[C@H](CC(C)C)NC(=O)[C@@H](NC(=O)[C@@H]1CCCN1C(=O)[C@@H]1CCCN1)[C@@H](C)O)C(=O)O (H-PPTLHELYDL-OH)
Kd (protein: Retinoblastoma-associated protein, PDB entry 2r7g): 0.9 µM (active)

H-ANPHGAARAEVY-OH
Kd (protein: WD repeat-containing protein 5, WDR5, PDB entry 4erz): 0.088 µM (active)

H-TLVSMPPLPGLDLAGS-OH
Kd (protein: Ankyrin Repeat Domains of Human DNA-binding protein RFXANK, PDB entry 3v30): 184 µM (active)

CC[C@H](C)[C@H](NC(=O)[C@H](Cc1ccc(O)cc1)NC(=O)[C@@H](N)C(C)C)C(=O)N[C@@H](Cc1cnc[nH]1)C(=O)N1CCC[C@H]1C(=O)N[C@@H](Cc1ccccc1)C(=O)O
Kd (protein: Aminopeptidase N, PDB entry 4fys): 15 µM (active)

H-HPVGQADYFEY-OH
Kd (protein: LA class I histocompatibility antigen, B-35 alpha chain HLA-B 35:011, PDB entry 4pra): 2.2 µM (active)
Kd (protein: MHC class I antigen HLA-B 35:08, PDB entry 4pre): 181 µM (active)
Kd (protein: MHC class I antigen-Beta-2-microglobulin, PDB entry 4prp): 2.2 µM (active)

H-HPVAEADYFEY-OH
Kd (protein: HLA class I histocompatibility antigen, B-35 alpha chain, PDB entry 4prn): 2.2 µM (active)
Kd (protein: MHC class I antigen HLA-B 35:08, PDB entry 4prb): 132 µM (active)

COc1cc(NC(=O)C[C@@]2(C)C[C@H](c3cccc(Cl)c3)[C@@H](c3ccc(Cl)c(F)c3)N([C@H](CS(=O)(=O)C(C)(C)C)C3CC3)C2=O)ccc1C(=O)O
Kd (protein: E3 ubiquitin-protein ligase Mdm2, PDB entry 4wt2): 3.8e-05 µM (active)

CC(C)C[C@H](NC(=O)[C@H](CC(C)C)NC(=O)[C@H](CCCNC(N)N)NC(=O)[C@@H](N)CC(N)=O)C(=O)N[C@@H](CC(C)C)C(=O)N[C@H](C(=O)NCC(=O)O)[C@@H](C)O
Kd (protein: Chaperone protein DnaK, PDB entry 4ezw): 1 µM (active)

CSCC[C@H](NC(=O)[C@H](CC(C)C)NC(=O)[C@H](CCCNC(N)N)NC(=O)[C@@H](N)CC(N)=O)C(=O)N[C@@H](CC(C)C)C(=O)N[C@H](C(=O)NCC(=O)O)[C@@H](C)O (H-N[Orn(CH(NH2)2)]LMLTG-OH)
Kd (protein: Chaperone protein DnaK, PDB entry 4ezx): 1.6 µM (active)

COc1cc(OC)c2c(=O)[nH]c(-c3cc(C)c(O)c(C)c3)nc2c1
Kd (protein: Bromodomain-containing protein 2, PDB entry 4mr5): 0.251 µM (active)
Kd (protein: Bromodomain-containing protein 4, PDB entry 4mr3): 1.14 µM (active)

COc1ccc(Nc2nc3cc(C(=O)O)ccc3n2Cc2ccccc2C(F)(F)F)cc1F
Kd (protein: KINESIN-LIKE PROTEIN KIF11, PDB entry 3zcw): 0.65 µM (active)

CC(C)C[C@H](NC(=O)[C@H](CC(N)=O)NC(=O)[C@@H](N)CCCNC(N)N)C(=O)N[C@@H](Cc1ccccc1)C(=O)NCC(=O)N1CCC[C@H]1C(=O)O (H-[Orn(CH(NH2)2)]NLFGP-OH)
Kd (protein: phospho-CDK2/cyclin A, PDB entry 1h27): 2.5 µM (active)

C[C@@H](O)[C@H](N)C(=O)N[C@@H](CC(N)=O)C(=O)N[C@@H](CCC(=O)O)C(=O)N[C@@H](Cc1ccc(O[P+](O)(O)O)cc1)C(=O)N[C@H](C(=O)N[C@@H](CCC(=O)O)C(=O)NCC(=O)N1CCC[C@H]1C(=O)N[C@H](C(=O)O)[C@@H](C)O)[C@@H](C)O (H-TNE[X1]TEGPT-OH)
Kd (protein: E3 ubiquitin-protein ligase CBL, PDB entry 3bum): 0.32 µM (active)

C[C@@H](O)[C@H](NC(=O)[C@H](CC(N)=O)NC(=O)[C@@H](N)CCCNC(N)N)C(=O)N[C@@H](CC(N)=O)C(=O)N[C@@H](CCC(=O)O)C(=O)N[C@@H](Cc1ccc(O[P+](O)(O)O)cc1)C(=O)N[C@H](C(=O)N[C@@H](CCC(=O)O)C(=O)NCC(=O)N1CCC[C@H]1C(=O)O)[C@@H](C)O[P+](O)(O)O (H-[Orn(CH(NH2)2)]NTNE[X1][Thr(P(OH)3+)]EGP-OH)
Kd (protein: E3 ubiquitin-protein ligase CBL c-Cbl TKB domain, PDB entry 3ob1): 3.83 µM (active)

CC(C)C[C@H](NC(=O)[C@@H](N)CC(=O)O)C(=O)N[C@@H](Cc1ccc(O)cc1)C(=O)NCC(=O)O (H-DLYG-OH)
Kd (protein: E3 ubiquitin-protein ligase RNF31 HOIP PUB Domain, PDB entry 4p0a): 30.3 µM (active)

CC(C)C[C@H](NC(=O)[C@H](CS)NC(=O)[C@H](CCC(=O)O)NC(=O)[C@H](Cc1ccc(O)cc1)NC(=O)CNC(=O)[C@H](Cc1ccc(O)cc1)NC(=O)C(CCC(=O)O)NC(=O)[C@H](CCC(=O)O)NC(=O)[C@@H](N)CC(=O)O)C(=O)N[C@@H](CC(=O)O)C(=O)O (stereo partly specified) (H-DE[ξE]YGYECLD-OH)
Kd (protein: AP-2 complex subunit mu-1, PDB entry 2pr9): 0.0422 µM (active)

CCc1cn([C@@H]2O[C@H](CO)[C@@H](O)[C@H]2O)c2ncnc(N)c12
Kd (protein: Adenosine kinase ADK, PDB entry 4pvv): 0.33 µM (active)

CNc1ncnc2c1ncn2[C@@H]1O[C@H](CO)[C@@H](O)[C@H]1O
Kd (protein: YTH domain-containing family protein 2 YTH-YTHDF2, PDB entry 4rdn): 1.2 µM (active)
